Test results as given in the OligoGym collection.

These sequences were tested against SLC38A11 (assay: pooled miR-30 sensor sort-seq; sequence = guide strand). Settings: shRNA.
Further: reference of the scale not given here.

Sequence | sensor-assay potency score (higher = more potent)
TACAACAATGTGGAAAACCGAT | -0.853
TTAAAGTAGAAAGTTGTGTTGT | 0.823
TCAAGTATCCACATGTAGCAAA | -0.803
TTTATCAATAAAACAAGGGAAA | -1.2
TAAACCTGTAGAGATGAGGGAG | 0.481
TTCTAGAGAACTGTAAACTAAG | -0.917
TTTTATTGACCAAAGACTGGTA | -0.145
TCTGCTGAACATGAGACTCTGA | 0.182
TTGTGTTGTCTGCTGAACATGA | -0.294
TTGAGTATTTGTAATAGCCATG | -1.21
TTGAGTTCTAGAACTATCCCGA | 0.433
TAATTTTCAAATAAGTCCCCTT | 0.231

Each sequence was assayed against SLC39A12 in the same assay as above. Settings: shRNA.

Sequence | sensor-assay potency score (higher = more potent)
TTTTTGATACAAGTACTTCTGG | 0.0669
TTGCAGTTGATTTTACTCCAAC | -1.11
TGACACAAGATAGCAATCGTAG | -0.876
TTTTGATACAAGTACTTCTGGT | -0.57
TAGAAATATCTCCACCAGCTGC | -1.07
TTGTCCCAGACAAACACCCTGG | -0.6
TTTATTACTCATGTTGAGCTTT | -0.0356
TTGCTTGTCACTTAACTTGCTT | -0.0821
